Data from the supplement of paper PMC10338343.
± gives the standard deviation.

The sequences below were run on MILI (PIWIL2) piRISC loaded with L1MC piRNA (26 nt) (assay: pre-steady-state target cleavage rate (min^-1); guide: L1MC piRNA 5'p-UAACUAAAUACUAUGCAAGCUGUAGG; MIWI and MILI are mouse PIWI proteins and EfPiwi is from a freshwater sponge; tags in brackets are library labels; higher = faster piRNA-guided slicing of the target). Settings: auxiliary factor: 500 nM mouse GTSF1.
Procedure: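 Cleave-'n-Seq: a library of target RNAs (target site embedded in constant flanks, ACAGCATTCCGCGTTAGTGATATCCG... 5' flank; DNA-blocked outside the site) at 0.1 nM was incubated with 1 nM active mouse MILI or MIWI piRISC (synthetic 5'-monophosphorylated piRNA guide) with or without 500 nM mouse GTSF1 at 33 °C for 1 min to 16 h. Uncleaved targets were sequenced and normalised to non-target controls, and the pooled three trials were fitted to a burst-and-steady-state model to give the pre-steady-state cleavage rate (min^-1; k3 is constrained to at most 1e-4). Sequence is the target site only; target names encode pairing extent (gX:gY) and contiguous / 1-mismatch / 2-mismatch / bulge geometry. Fits with R² ≤ 0 are excluded.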
For UCCUGGAUGUCCUUGCAAAGUAUUUUGUUA, the “pre-steady-state target cleavage rate” value was 0.0119 ± 0.0056. In the case of UCCUGGAUGUCGAUGCAUAGUUAUUUAGUUA, the “pre-steady-state target cleavage rate” value is reported as 0.00685 ± 0.0037. UCCUGGAUGUCCUUGCAUAGUAUUUUGAUA was tested, and the “pre-steady-state target cleavage rate” value was 0.0211 ± 0.0077. For UCCUGGAACAGCUUGCAUAGUAAAAACAAA, the “pre-steady-state target cleavage rate” value was 0.0763 ± 0.031. For UCCUCCUAGAGCUUGCAUAGUAUAUAGUUA, the “pre-steady-state target cleavage rate” value was 0.249 ± 0.029. With UCCUGGAUGUGCUUGCAUAGUAUUAUGUUA the “pre-steady-state target cleavage rate” value was 0.0376 ± 0.013. UCCUGGAUGUCGAUGCAUAGUAUGUUAGUUA was tested, and the “pre-steady-state target cleavage rate” value was 0.0347 ± 0.0076. With UCCUCCUACAGCUUGCAUAGUAUUUACUUA the “pre-steady-state target cleavage rate” value was 0.206 ± 0.039. In the case of UCCUGGUACAGCUUGCAUAGUAUUUACGUUA, the “pre-steady-state target cleavage rate” value is reported as 0.227 ± 0.039. With UCCUGCUACUCGUUGCAUAGUAUUUACAAA the “pre-steady-state target cleavage rate” value was 0.0703 ± 0.016. In the case of UCCUGGAACAGCUUGCAAAGUAUUUAGUUA, the “pre-steady-state target cleavage rate” value is reported as 0.135 ± 0.0089. UCCUGGAACAGCUUGCAUAGUAUUCAGUUA was tested, and the “pre-steady-state target cleavage rate” value was 0.228 ± 0.042. In the case of UCCUGGAUCAUCUUGCAUAGUAUUUAGUUA, the “pre-steady-state target cleavage rate” value is reported as 0.241 ± 0.014. UCCUGGAUGUCCUUGCAUAGUUAUUUAGUUA was tested, and the “pre-steady-state target cleavage rate” value was 0.0103 ± 0.0056. With UCCUGGAUGUCGAUGCAUAGUAUUUGGUUA the “pre-steady-state target cleavage rate” value was 0.0838 ± 0.016. For UCCUGGAUGUCGAAGCAUAGUAUUAAGUAA, the “pre-steady-state target cleavage rate” value was 0.0172 ± 0.0065. With UCCUGCUACUGGUUGCAUAGUAUUUAGUUA the “pre-steady-state target cleavage rate” value was 0.251 ± 0.018. With UCCUGGUACAGCUUGCAAAGUAAUUAGUUA the “pre-steady-state target cleavage rate” value was 0.207 ± 0.03. With UCCUGGAUCACGUUGCAUAGUAUUUAGUUA the “pre-steady-state target cleavage rate” value was 0.206 ± 0.019. With UCCUGCUACUCCUUGCAUAGUAUUUAGUAA the “pre-steady-state target cleavage rate” value was 0.188 ± 0.023. For UCCUGGAUCAGCUUGCAUUGUAUUUAGUUA, the “pre-steady-state target cleavage rate” value was 0.179 ± 0.013. For UCCUGGAACACCUUGCAUUGUAUUUAGUUA, the “pre-steady-state target cleavage rate” value was 0.14 ± 0.018. In the case of UCCUGGAUGUGGUUGCAAAGUAUUUAGUUA, the “pre-steady-state target cleavage rate” value is reported as 0.0262 ± 0.0077. For UCCUGCUACACCUUCCAUAGUAUUUAGUUA, the “pre-steady-state target cleavage rate” value was 0.0271 ± 0.013.

Same assay, conditions: auxiliary factor: none (no GTSF1)
In the case of UCCUCCUAGAGCUUGCAUAGUAUAUAGUUA, the “pre-steady-state target cleavage rate” value is reported as 0.00315 ± 0.0025. For UCCUGGAUGUCGAUGCAUAGUAUGUUAGUUA, the “pre-steady-state target cleavage rate” value was 0.00559 ± 0.0031. With UCCUCCUACAGCUUGCAUAGUAUUUACUUA the “pre-steady-state target cleavage rate” value was 0.00429 ± 0.0025. With UCCUGGUACAGCUUGCAUAGUAUUUACGUUA the “pre-steady-state target cleavage rate” value was 0.00544 ± 0.0036. In the case of UCCUGGAACAGCUUGCAAAGUAUUUAGUUA, the “pre-steady-state target cleavage rate” value is reported as 0.00796 ± 0.0019. UCCUGGAACAGCUUGCAUAGUAUUCAGUUA was tested, and the “pre-steady-state target cleavage rate” value was 0.00292 ± 0.0026. With UCCUGGAUCAUCUUGCAUAGUAUUUAGUUA the “pre-steady-state target cleavage rate” value was 0.00614 ± 0.002. UCCUGGAUGUCCUUGCAUAGUUAUUUAGUUA was tested, and the “pre-steady-state target cleavage rate” value was 0.00393 ± 0.0027. In the case of UCCUGGAUGUCGAUGCAUAGUAUUUGGUUA, the “pre-steady-state target cleavage rate” value is reported as 0.00614 ± 0.0029. UCCUGCUACUGGUUGCAUAGUAUUUAGUUA was tested, and the “pre-steady-state target cleavage rate” value was 0.0113 ± 0.0029. With UCCUGGUACAGCUUGCAAAGUAAUUAGUUA the “pre-steady-state target cleavage rate” value was 0.00414 ± 0.0027. UCCUGGAUCACGUUGCAUAGUAUUUAGUUA was tested, and the “pre-steady-state target cleavage rate” value was 0.00683 ± 0.0026. UCCUGCUACUCCUUGCAUAGUAUUUAGUAA was tested, and the “pre-steady-state target cleavage rate” value was 0.00412 ± 0.002. In the case of UCCUGGAUCAGCUUGCAUUGUAUUUAGUUA, the “pre-steady-state target cleavage rate” value is reported as 0.00955 ± 0.0024. For UCCUGGAACACCUUGCAUUGUAUUUAGUUA, the “pre-steady-state target cleavage rate” value was 0.00474 ± 0.0027. In the case of UCCUGGAUGUGGUUGCAAAGUAUUUAGUUA, the “pre-steady-state target cleavage rate” value is reported as 0.00983 ± 0.0026.
